Hits are enriched below; roughly 2.4% of the tested compounds scored in any of these assays.
D2 antagonist – HTS Assay for Allosteric Antagonists of the Human D2 Dopamine Receptor: Primary Screen for Antagonists; D(2) dopamine receptor (Homo sapiens), P14416; HEK293 TREx D2 cells, calcium flux, dopamine EC80; inhibition, % at 10 µM; hit rate 2% among 340,000; AID 485344, 2010; in the data active = inhibition above about 30%; inactive = below that, where a call was filed; also: 0% is about no effect
Target sequence (P14416 whole entry, looked up): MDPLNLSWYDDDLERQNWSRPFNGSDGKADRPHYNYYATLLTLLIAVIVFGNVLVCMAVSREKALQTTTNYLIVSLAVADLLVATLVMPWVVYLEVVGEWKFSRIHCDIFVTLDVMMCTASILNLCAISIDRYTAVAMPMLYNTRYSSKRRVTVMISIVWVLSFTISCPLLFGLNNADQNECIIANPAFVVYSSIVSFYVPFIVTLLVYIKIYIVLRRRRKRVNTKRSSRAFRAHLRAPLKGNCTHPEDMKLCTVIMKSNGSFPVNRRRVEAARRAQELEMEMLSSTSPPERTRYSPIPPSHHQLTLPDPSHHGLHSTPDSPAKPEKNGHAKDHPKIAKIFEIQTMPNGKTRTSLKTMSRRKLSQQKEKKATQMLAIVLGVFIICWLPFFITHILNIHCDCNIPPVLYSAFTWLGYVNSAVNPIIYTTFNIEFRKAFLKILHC
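Tetracycline-induced HEK293 T-REx cells expressing D2 force-coupled to calcium signalling were dye-loaded, exposed to compound for 180 s, then challenged with an EC80 of dopamine; calcium flux was followed kinetically for a further 180 s.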
D2 PAM-1 – Beta-Arrestin HTS for Positive Allosteric Modulators of the Human D2 Dopamine Receptor: Potentiators; potentiation, % (concentration not given with the values); D(2) dopamine receptor (Homo sapiens), P14416; hit rate 0.23% among 360,000; AID 624464, 2012; DiscoveRx D2 beta-arrestin cells, luminescence, 90 min; 100% = 57 uM dopamine signal; in the data active = potentiation above about 50%; inconclusive = mostly about 30% to 49%
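D2 cells co-treated with compound plus 50 nM dopamine (EC20) for 90 min at 37 deg C to detect potentiation. Beta-arrestin recruitment was read as enzyme-fragment luminescence after 1 h at ambient temperature. Full response was set by 57 uM dopamine.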
D2 PAM-2 – HTS Assay for Positive Allosteric Modulators of the Human D2 Dopamine Receptor: Primary Screen for Potentiators; D(2) dopamine receptor (Homo sapiens), P14416; HEK293 T-REx D2, calcium flux, EC20 dopamine potentiation; potentiation, % at 10 µM; hit rate 0.34% among 340,000; AID 485347, 2010;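 active = potentiation over 3 SD above the plate norm, cut at about 30% in these data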; also: 0% is about no effect
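Primary screen. Calcium kinetics in induced HEK293 T-REx D2 cells: compound pre-addition 180 s, EC20 dopamine, 180 s more.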
D2 ag-1 – HTS Assay for Allosteric Agonists of the Human D2 Dopamine Receptor: Primary Screen for Agonists; D(2) dopamine receptor (Homo sapiens), P14416; HEK293 T-REx D2 cells, calcium flux agonist mode; activation, % at 2 µM; hit rate 0.53% among 340,000;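 active = activation over 3 SD above normal in the single-dose calcium agonist read, cut at about 30% in these data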; also: 0% is about no effect
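Calcium-flux readout, 1 cycle/sec over 180 s following compound pin transfer, in inducible HEK293 Trex D2 cells (force-coupled); dopamine controls included. Positive calcium responses during this window marked compounds as potential agonists.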
D2 ag-2 – Beta-Arrestin HTS for Positive Allosteric Modulators of the Human D2 Dopamine Receptor: Agonists; D(2) dopamine receptor (Homo sapiens), P14416; DiscoveRx PathHunter D2 beta-arrestin, luminescence, 90 min; 100% = 57 uM dopamine signal; activation, % (test concentration not listed); hit rate 0.084% among 360,000; AID 624465, 2012; in the data active = activation above about 40%; inconclusive = between about 15% and that limit
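Agonist mode: compounds alone added to overnight-plated D2 PathHunter cells for 90 min at 37 C, with 57 uM final dopamine (EC100) defining full response. Beta-arrestin recruitment detected by chemiluminescent reagent, read after 1 h at ambient temperature.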
An asterisk follows results filed as active; ? = inconclusive; . = not tested or not shown.

SMILES	D2 antagonist	D2 PAM-1	D2 PAM-2	D2 ag-1	D2 ag-2
CN(C(=O)CSc1nnc(-c2ccccc2)n1C)C1CCS(=O)(=O)C1 (configuration not stated)	8.7	0.3	3.7	-0.6	-1.5
Brc1ccccc1-c1nnc(COc2cccc3cccnc23)o1	38.3*	19.7	0.2	0.6	7.5
CCOc1ccc(-c2cn(-c3ccc(C)cc3)c(SCC(=O)Nc3ccc(C)cc3)n2)cc1	.	.	1.6	0.0	.
CCOc1ccc(NC(=O)CN2CCN(c3ccc(F)cc3)CC2)cc1S(=O)(=O)N1CCCC1	.	-45.3	.	.	-3.0
N#Cc1cnn(Cc2ccccc2)c1/N=C/N1CCOCC1	34.2*	4.0	.	0.9	-3.0
COc1ccc(-c2ccc(CN3C(C(C)C)C(=O)N(Cc4cn(Cc5ccco5)nn4)CCS3(=O)=O)cc2)cn1 (configuration not stated)	.	3.3	.	.	-4.3
COc1cc2c(c(O)c1OC)C(=O)C(OC)CCC2 (configuration not stated)	32.0*	6.1	-8.3	0.7	-1.6
COc1ccccc1N1C(=O)CSC1=S	-2.4	-3.5	31.8*	0.4	-2.8
COc1ccccc1CNC(=O)c1ccc(N2CCCC2)c(NC(=O)NCc2ccc(F)cc2)c1	.	.	8.8	-2.7	.
CCOc1ccc(S(=O)(=O)NCCC(=O)OCC(=O)N2CC(=O)Nc3ccccc32)cc1	-5.8	-4.1	-4.2	2.0	2.0
O=C(Nc1ccc2c(c1)OCCO2)c1cccc2nc3ccccc3nc12	-28.4	-2.4	34.3*	0.1	-2.7
COc1cc(NC(=O)CN2C(=O)COc3ccc(S(=O)(=O)NC4CCCC4)cc32)cc(OC)c1	.	.	-0.9	-1.1	.
O=C(C1CC1)N1CCc2cc(Br)cc(S(=O)(=O)N3CCCCCC3)c21	-13.5	-6.2	9.5	1.3	-1.4
CC(C)c1ccccc1NC(=O)CNCCOc1ccccc1F	46.1*	-11.2	-25.8	30.8*	0.9
COCCNC(=O)c1ccc(CS(=O)(=O)c2ccccc2OC)o1	5.6	-2.0	9.2	-1.2	-19.8
O=c1[nH]c(/C=C/c2ccccn2)nc2ccccc12	37.1*	-6.1	1.9	1.1	-9.2
CC(C)CCN1CCN(Cc2cccs2)CC1CCO (configuration not stated)	30.8*	-18.2	-19.6	14.2	0.6
CCOc1ccc(NC(=O)CC2C(=O)N(c3cccc(C)c3)C(=O)N2Cc2ccco2)cc1 (configuration not stated)	.	.	2.9	-0.3	.
CCCCn1nnnc1C(C1CC1)N1CCN(C/C=C/c2ccccc2)CC1 (configuration not stated)	.	-14.0	.	.	-5.7
O=C(NNS(=O)(=O)c1ccc(Cl)cc1)c1sccc1-n1cccc1	.	-6.5	.	.	-4.0
COc1cc(NC(=O)C2CCC(CNc3c(N4CCCCC4)c(=O)c3=O)CC2)cc(OC)c1 (configuration not stated)	.	-1.4	4.5	.	5.1
COc1ccc(S(=O)(=O)NCC(=O)N(CC(=O)NCc2ccco2)C2CCCC2)cc1	46.7*	-4.9	-5.0	1.0	-4.9
Clc1ccc(SCCOCCN2CCc3ccccc3C2)cc1	49.8*	-8.0	-22.7	-0.2	-2.5
O=C(COc1ccc(Cl)cc1)Nc1ccc2c(c1)CCC2	38.7*	-22.0	-22.7	1.0	-1.5
NC(=O)CC(NC(=O)c1ccccc1)c1ccc(NCC2CC2)c([N+](=O)[O-])c1 (configuration not stated)	6.8	-9.2	-0.6	0.2	-6.1
SMILES	D2 antagonist	D2 PAM-1	D2 PAM-2	D2 ag-1	D2 ag-2
O=C(CCCSc1nnc(Nc2ccccc2F)s1)N1CCOCC1	39.3*	-36.1	-4.0	1.0	0.7
Cc1nc2sccn2c(=O)c1S(=O)(=O)N1CCN(c2ccccc2)CC1	5.0	1.5	-2.5	0.0	-2.2
CC(=NNC(=O)c1ccncc1)c1ccc2ccccc2c1O	.	-1.8	.	.	4.8
C/C=C(/C)C(=O)Nc1cccc(C2=NOC3(C2)C[C@@H](C(N)=O)N(C(=O)CC(c2ccccc2)c2ccccc2)C3)c1 (some centres not stated)	32.0*	-3.8	37.0*	0.5	-1.7
Cn1cc(C(=O)NC2CCCCCCC2)c(=O)c2cc(S(=O)(=O)N3CCCC3)ccc21	-9.5	-6.1	31.7*	1.6	-2.1
Cc1ccc(CSc2nc3ccccc3c(=O)n2C)cc1	33.6*	-6.0	0.8	2.0	-1.0
OC(COc1ccc(F)cc1)CN1CCN(c2ccccc2F)CC1 (configuration not stated)	86.9*	-21.0	1.2	-1.0	-6.6
COc1ccc(C(=O)NCC(=O)N/N=C/c2c(C)[nH]c3ccccc23)cc1	52.7*	-26.9	-4.1	-1.1	1.2
Cc1cccc(CNc2ccc(C(CC(N)=O)NC(=O)Cc3cccc4ccccc34)cc2[N+](=O)[O-])c1 (configuration not stated)	33.8*	-4.0	1.8	-0.5	-4.1
O=S(=O)(c1cccc2nsnc12)N1CCCCC1	-3.2	-4.6	-8.9	-0.3	-5.5
O=C(Nc1cccc(Cl)c1)c1nc[nH]c1C(=O)NCCCCNC(=O)c1[nH]cnc1C(=O)Nc1cccc(Cl)c1	.	-3.8	.	.	-3.5
O=C(NCCOc1ccccc1Cl)c1ccc2c(c1)S(=O)(=O)c1cc(Cl)ccc1C2=O	.	7.7	.	.	5.4
CN(c1ccccc1C(=O)Nc1ccc2c(c1)OCO2)S(C)(=O)=O	-10.9	-4.3	37.6*	-0.4	-2.1
CN1CCN(CCC(=O)N/N=C/c2ccccc2F)CC1	2.2	-0.4	-8.0	0.4	-1.5
COc1ccccc1-c1ccc(/C=C2\C=CC(=O)O2)o1	-12.0	-5.1	-6.4	66.3*	-1.5
Cc1cc(C)nc(SCC(=O)N2CCC(C(N)=O)CC2)n1	-13.6	3.2	30.3*	1.0	-5.0
CCN(CC)CCNC(=O)c1cc([N+](=O)[O-])c(N(C)C)cc1OC	94.1*	-13.8	-21.2	-1.3	-1.8
CC1CCN(CCCCOc2cccc(Br)c2)CC1	91.8*	-47.1	-29.0	-0.4	-3.7
Cc1ccc(OCCCCn2cnc3ccccc32)c(C)c1	12.4	-13.9	2.2	0.5	0.9
Cn1c(=O)c2cc(S(=O)(=O)NCCC(=O)N3CC=C(c4ccccc4)CC3)ccc2n(C)c1=O	2.8	-11.2	-19.9	2.8	-1.6
CCOC(=O)c1[nH]c2ccccc2c1NC(=S)Nc1ccccc1	5.4	13.0	16.1	0.7	?

Screening results from PubChem.
